# Measurements taken from PubChem BioAssay AID504374 (National Center for Advancing Translational Sciences (NCATS), 2011).
# Values joined by “and” are separate entries in the source; they are usually repeats but may differ in a detail not shown here. Equal values may be shown once. About 100 (6.7%) of roughly 1,500 compounds were called active. Inconclusive results (about 7%) are left out. What follows is part of a selection rich in actives, with near analogues and random picks from the rest. Values without a mark were called inactive. The call rests on the fitted dose curve; in most records, active means well fitted inhibition curve with a large enough effect; inconclusive means small, poorly fitted or top-dose-only effect, or effect the other way; inactive means flat fitted curve, though single readings scatter.
# Molecular target: Runt-related transcription factor 1 (Homo sapiens) + Core-binding factor subunit beta (Homo sapiens) (UniProt Q01196+Q13951)
# Sequence (Q01196 whole entry, looked up): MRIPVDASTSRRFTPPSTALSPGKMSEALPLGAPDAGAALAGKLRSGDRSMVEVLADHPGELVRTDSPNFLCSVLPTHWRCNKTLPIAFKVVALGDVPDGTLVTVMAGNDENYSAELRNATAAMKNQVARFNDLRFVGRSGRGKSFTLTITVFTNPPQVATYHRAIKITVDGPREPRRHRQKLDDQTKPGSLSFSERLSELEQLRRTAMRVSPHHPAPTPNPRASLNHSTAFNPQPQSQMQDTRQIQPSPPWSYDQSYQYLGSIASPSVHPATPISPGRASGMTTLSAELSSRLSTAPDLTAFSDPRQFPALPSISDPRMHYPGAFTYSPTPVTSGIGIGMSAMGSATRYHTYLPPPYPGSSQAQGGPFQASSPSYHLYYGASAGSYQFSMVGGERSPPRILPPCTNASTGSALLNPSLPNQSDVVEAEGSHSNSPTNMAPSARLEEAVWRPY
# Sequence (Q13951 whole entry, looked up): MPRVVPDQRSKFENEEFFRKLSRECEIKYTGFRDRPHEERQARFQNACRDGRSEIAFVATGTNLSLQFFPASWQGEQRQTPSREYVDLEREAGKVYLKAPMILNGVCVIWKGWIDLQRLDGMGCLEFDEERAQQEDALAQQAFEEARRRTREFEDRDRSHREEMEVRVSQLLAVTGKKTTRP
# Test: qHTS Assay for Compounds Blocking the Interaction Between CBF-beta and RUNX1 for the Treatment of Acute Myeloid Leukemia: Hit Validation; further: nearly all actives have a fitted effect of over 60% in size
# Conditions: AlphaScreen CBFb-His/RUNX1-biotin binding; series mostly up to 59.8 µM; activity, negative = inhibition: at the top concentration
# Method in brief: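 AlphaScreen proximity assay: His-tagged CBF-beta and biotinylated RUNX1 (30 nM each) preincubated 20 min, then compound 15 min, then nickel and streptavidin beads 90 min, all at room temperature; signal read at […]em 440 nm.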
# On the % scale 0 is the no-effect control and ±100 the full control effect; potency means the concentration at half of the fitted maximal effect.
SMILES,"activity, negative = inhibition [%]",Potency
COCCCN1CCN(C2Cc3ccccc3Sc3ccc(Cl)cc32)CC1 (configuration not stated),–,12.2 µM (active)
Cc1cc(NC(=O)c2c(-c3c(F)cccc3Cl)noc2C)no1,-7.12,–
CN1CCN(c2nnc(-c3ccccc3)c(-c3ccccc3)n2)CC1,-0.376,–
COC(=O)c1[nH]c2cc(OC)ccc2c1NC(=O)c1c(F)cccc1F,3.22,–
Cc1cc([N+](=O)[O-])nn1Cc1ccc(C(=O)N/N=C/c2ccc(N(C)C)cc2)cc1,-10.8,–
Cn1c(=O)c2cc3ccccc3nc2n(C)c1=O,0.436,–
Cc1nn(C)cc1/C=N/NC(=O)c1ccco1,-3.8,–
Cc1cccc(-c2n[nH]c(=S)n2/N=C/c2cccs2)c1,-7.44,–
NC(=S)N/N=C/c1ncc(C(F)(F)F)cc1Cl,–,25.1 µM (active)
c1ccc(CSc2ccc(-c3ccccn3)nn2)nc1,–,2.51 µM (active)
CCc1ccccc1NC(=S)N(CCN(C)C)C(C)c1ccccn1 (configuration not stated),–,6.12 µM (active)
CNC(=O)C(=O)N/N=C/c1cccnc1,26.6,–
CN(C)C(=O)Nc1ccccc1,-3.42,–
c1ccc(-c2n[nH]c(-c3ccccn3)n2)nc1,–,1 µM (active) and 708 nM (active)
Cc1ccc(S(=O)(=O)NC(=O)Nc2ccc(OC(F)F)cc2)cc1,-0.722,–
CCC1(C)N=C(N)Nc2nc3cc(C)c(C)cc3n21 (configuration not stated),-2.57,–
CCOC(=O)Cc1csc(NC(=O)Cc2ccc(Br)cc2)n1,-4.76,–
CC(C)(C)OC(=O)N1Cc2cc3ccccc3nc2C1CO (configuration not stated),-2.12,–
O=C(O)c1ccc(/C=N\Nc2ccc(S(=O)(=O)N3CCOCC3)cc2[N+](=O)[O-])cc1,-6.64,–

SMILES,"activity, negative = inhibition [%]",Potency
Cc1ccn(C)c(=N)c1,-1.05,–
O=S(=O)(Nc1cccc(CCc2ccccn2)c1)c1cc(Cl)ccc1Cl,-7.59,–
CCOC(=O)C(=CNNc1c(C)csc1C(=O)OC)C(=O)OCC,-2.1,–
COC(=O)CC1C(=O)NC(C)=C1C(=O)OC (configuration not stated),-12.4,–
Nc1nc(Nc2ccccc2)nc(NCCO)c1[N+](=O)[O-],-6.03,–
C=CCOc1c(CCC)cc(CCC)cc1C(N)=O,-2.85,–
CC(=O)NCC1(O)CCCC(C)C1 (configuration not stated),-8.56,–
c1ccc2sc(SCSc3nc4ccccc4s3)nc2c1,-3.42,–
Oc1ccc(/C=N/NC(=S)Nc2cccnc2)c(O)c1O,–,1.26 µM (active)
COC(=O)c1cccnc1Oc1ccccc1,-13.6,–
Cc1cccc(NC(=S)N(CCN(C)C)C(C)c2ccccn2)c1 (configuration not stated),–,6.87 µM (active)
CCNC(=S)N1N=C2c3ccccc3CCC2C1c1ccc(F)cc1 (configuration not stated),7.45,–
COc1ccccc1NC(=S)NCC1CCC(CNC(=S)Nc2ccccc2OC)CC1 (configuration not stated),-2.72,–
COc1ccc(Oc2ncccc2[N+](=O)[O-])cc1,-4.02,–
COc1ccc(/C(C)=N/NC(=O)CNC(=O)Cc2ccccc2)c(OC)c1,-10.6,–
OCc1ncc(-c2ccccc2)s1,0.332,–
O=c1cc2c(=O)oc3cc(O)c(O)oc3c2c(O)c1O,–,0.447 µM (active)
Cc1cc(NC(=O)CN2CCCCC2)n(-c2ccccc2)n1,2.06,–
CC1=NNC(=O)C1Cc1ccc(F)cc1 (configuration not stated),-5.63,–

SMILES,"activity, negative = inhibition [%]",Potency
Cc1cc(C)n2nc(N)c(N=Nc3ccccc3)c2n1,-9.08,–
CC(C)(NC(=O)c1cc(Cl)c2ccccc2c1O)C(=O)O,-1.91,–
CCOc1ccc(Nc2c3ccccc3nc3ccccc23)cc1,-13,–
O=C(O)c1ccccc1N/N=C/c1cc(Br)cc(Br)c1O,2.07,–
CCc1c(-c2ccccc2)[n+](=O)c2c(n1[O-])CCC2,-0.602,–
O=c1[nH]nc(N2CCOCC2)c(=O)[nH]1,0.379,–
CCCCc1cc(=O)oc2c(C)c(OCc3nn[nH]n3)ccc12,-4.17,–
Fc1ccc(-c2cc(-c3cccs3)cc(-c3ccccc3)n2)cc1,-3.64,–
NCCc1ccc(O)c(O)c1,-10.7,–
O=[N+]([O-])c1ccc(O)c(/C=N/NC2=NS(=O)(=O)c3ccccc32)c1,–,2.82 µM (active)
CC(C)(C)C(=O)Nc1ccc(NC(=O)C(C)(C)C)cc1,10.3,–
CCN(CCS(=O)(=O)c1ccc(Cl)cc1)C(=O)Nc1ccccc1,-4.65,–
O=C(O)c1cc(O)c2c(c1)[C@H]([C@H]1c3cc(C(=O)O)cc(O)c3C(=O)c3c(O[C@@H]4OC(CO)C(O)C(O)C4O)cccc31)c1cccc(O[C@@H]3OC(CO)C(O)C(O)C3O)c1C2=O (some centres not stated),–,0.562 µM (active)
NC(=O)C1CCN(c2c([N+](=O)[O-])cc(C(F)(F)F)cc2[N+](=O)[O-])CC1,-3.87,–
COc1cc(/C=N/n2c(-c3ccccc3)n[nH]c2=S)cc(OC)c1O,-4.33,–
O=C(CC1NCCNC1=O)NC1Cc2ccccc2C1 (configuration not stated),9.2,–
Cc1cc(C)nc(N2N=C(C(F)(F)F)CC2=O)n1,2.96,–
CCCOc1ccc(CSC(=N)N)cc1C(=O)OC,-9.01,–
COC(=O)[C@H](CC(C)C)NC(=O)NCCC1=CCCCC1,-14.1,–
